Measured values published in PubChem BioAssay AID1671194 (National Center for Advancing Translational Sciences (NCATS), 2021).
Out of some 140,000 compounds screened, about 240 (0.17%) were called active. Inconclusive results (about 9%) are left out. The entries come from a sample that favours actives as a whole. A number with no mark means an inactive call. Calls follow the shape of the dose curve; as a rule, active = well fitted inhibition curve with a large enough effect; inconclusive = small, poorly fitted or top-dose-only effect; inactive = no such curve, though single readings can be large or run the other way.

Experiment: Primary qHTS assay for inhibitors of alpha-synuclein gene (SNCA) expression; also: nearly all actives have a fitted effect of over 45% in size
Details: HEK-293 SNCA-luciferase knock-in, luminescence, 24 h; series mostly up to 57.2 µM; activity change, negative = inhibition: at the top concentration
From the text: Assay Submitter (PI): Daniel R. Scoles Ph.D.
Department of Neurology, University of Utah, Salt Lake City, Utah
Accumulation of alpha-synuclein is a main underlying pathological feature of Parkinson's disease (PD) and alpha-synucleinopathies, for which lowering expression of the alpha-synuclein gene (SNCA) is a potential therapeutic avenue. Using a cell-based luciferase reporter of SNCA expression we performed a quantitative high throughput screen (qHTS) of 155,885 compounds in dose response. The screening assay was generated using genome editing to insert the luciferase gene downstream and in frame of the SNCA gene in HEK-293 cells (1). A viability counterscreen using GF-AFC was used to eliminate cytotoxic and false positive compounds. After in silico analysis (clustering, removal of frequent hitter nuisance chemotypes), inhibitor compounds from the primary screen were selected for follow up and re-tested at 11-doses in the SNCA-luc cells (luciferase and GF-AFC confirmation), and in CMV-luc expressing cell line to flag general transcriptional repressors.
Described herein are the results of the primary screen for SNCA inhibitors; decrease in luciferase signal (inhibition of the SNCA gene expression) is the desired output for this assay.
1. Dansithong, W., Paul, S., Scoles, D. R., Pulst, S. M., and Huynh, D. P. (2015) Generation of SNCA Cell Models Using Zinc Finger Nuclease (ZFN) Technology for Efficient High-Throughput Drug Screening. PLoS ONE 10, e0136930.
SEQUENCE No. (e.g., 1, 2, 3, etc.); […] (e.g., Cells, Incubation, Reagent, etc.); VALUE; DESCRIPTION
1; Cells; 4 uL; Dispense 1500 HEK-293-SNCA-luc cells/well into Greiner 1536-well white / solid bottom tissue culture treated plate. The plate was covered with metal lids with gas-exchange holes.
2; Incubate; 24 hours; Incubate at 37C, 5% CO2, 95% RH.
3; Compounds; 23 nL; Compounds and controls were transferred via a Kalypsys Pin Tool (Wako USA) equipped with a 1536-slotted pin array. The plate was covered with metal lids with gas-exchange holes.
4; Incubate; 24 hours; Incubate at 37C, 5% CO2, 95% RH.
5; Dispense; 1 uL; Dispense Gly-Phe-7-amino-4-trifluoromethylcoumarin (GF-AFC, prepared at 125 uM in PBS) was added. The plate was covered with metal lids with gas-exchange holes.
6; Incubate; 30 min; Incubate at 37C, 5% CO2.
7; Detector; Fluorescence; Measure fluorescence with ViewLux microplate reader (PerkinElmer) equipped with 405/10 excitation and 540/25 emission filters.
8; Dispense; 3 uL; Dispense ONE-Glo ([…]) lucifase detection reagent was added to each well. Plates were covered with metal lids with gas-exchange holes.
9; Incubate; 15 min; Incubate at room temperature.
10; Detector; Luminescence; Measure luminescence with ViewLux microplate reader (PerkinElmer) equipped with clear filters.
NOTES (numbers refer to sequence above)
1; HEK-293-SNCA-luc were cultured and suspended in phenol-red free DMEM (4.5 g/L glucose, 25 mM HEPES, cat #21063 (Thermo)).
3; Compounds were added to the assay plate in an 11-point intra plate dose response, 1:3 titration in DMSO with a final concentration range of […]. Vehicle-only plates, with DMSO being pin-transferred to every well, were inserted at the beginning of screening runs to confirm expected assay performance. Activity was normalized to wells containing medium only (-100% activity, full inhibition) and SNCA-luc cells treated with DMSO vehicle control (0% activity), contained on the same plate as test samples.
10; Signals were analyzed, and dose-response curves were fit using the Hill equation. Compounds in curve classes -1.1, -1.2, -2.1, -2.2 in the SNCA-luc assay were considered active. Compounds were eliminated from further consideration if also active (curve class -1.1, -1.2, -1.3, -1.4, -2.1, -2.2, -2.3, -2.4) in the GF-AFC cytotoxicity assay.
Potency is read from the fitted curve at half-maximal effect.

| SMILES | activity change, negative = inhibition | Potency |
| --- | --- | --- |
| O=C1NC(=NC2CCCC2)C2(CCCN(Cc3ccsc3)C2)N1c1cc(F)cc(F)c1 (centres undefined) | -4.31% | – |
| Cc1cccc(OCCc2noc(C3CCCN(Cc4ccccc4C#N)C3)n2)c1 (centres undefined) | 45.5% | – |
| COc1ccccc1NC(=O)Cn1c(-c2ccc(F)cc2)nc(C)c(CCO)c1=O | 27.5% | – |
| COc1cccc(CNC(=O)c2cc(-c3cccnc3)nc3c2cnn3C)c1 | -17.4% | – |
| CNC(=O)C1CCCCN1Cc1ccc(-c2cccs2)cc1 (centres undefined) | 11.2% [at 87.6 µM] | – |
| Cc1c(Cl)cccc1NC(=O)N(C)CC1CCOC1 (centres undefined) | -18.4% | – |
| Cc1cc(OC2CN(C(=O)c3ccccc3F)C2)ccc1F | 16.4% [at 87.6 µM] | – |
| Oc1ccc(-c2nc(C3CC3)nc3c2CN(Cc2ccc(F)cc2)CC3)cc1 | -3.74% | – |
| CCOc1ccccc1C(=O)Nc1ccc2c(c1)N(C)C(=O)c1ccccc1S2 | 23.5% | – |
| Cc1ccc(-c2noc([C@@H]3C[C@@H](O)CN3Cc3cccc(C#N)c3)n2)cc1F | 50% [at 87.6 µM] | – |
| Cc1ccc([S+](=O)([O-])N2CCN(C(=O)c3nc4cccnc4n(C4CCCC4)c3=O)CC2)cc1 | 15% | – |
| COc1ccc(CC(=O)N2CC[C@@H](CC(=O)O)[C@@H](CCN(C)c3ccccc3)C2)cc1 | -13.9% [at 87.6 µM] | – |
| O=C(NCCc1ccccn1)c1ccc2c(c1)N(S(=O)(=O)c1ccccc1)CC2 | 46.9% | – |
| COc1cccc(CC(=O)NC2CCN(c3cc(-c4ccc(F)cc4)[nH]n3)C2)c1 (centres undefined) | -17.9% | – |
| Cc1ccc(C(=O)N2CCC3(CC2)NC(=O)N(Cc2ccc(F)cc2)C3=O)cc1 | 7.66% | – |
| CC(=O)c1cnc2ccc(-c3cc(Cl)c(O)c(Cl)c3)nc2c1NC1CCC(CN(C)C)CC1 (centres undefined) | – | 27 nM (active) |
| COC(=O)N1CCN(C(=O)c2cccc(-c3ccccc3OC)c2)CC1 | -11.1% [at 87.6 µM] | – |
| CCOC(=O)C1CCCN(C(=O)c2ccc3oc(-c4ccccn4)nc3c2)C1 (centres undefined) | 44.3% | – |
| O=C(NCc1ccc(F)cc1)c1nc(-c2ccccc2)c2ccccn12 | -74.1% | – |
| O=C(NCCc1ccccc1)C1=NO[C@@H]2CN(Cc3ccc(F)cc3)C[C@H]12 | -24% [at 87.6 µM] | – |
| COc1ccccc1Nc1ccnc(N2CCC(C(=O)N3CCC(c4ccccc4)CC3)CC2)n1 | 20.6% | – |
| COc1ccc(CC(=O)NC2CCN(c3cc(-c4ccccc4)[nH]n3)CC2)cc1 | 0.566% | – |
| O=C(Cc1ccccn1)N1CCCC(C(=O)N2CCC(c3nc4ncccc4[nH]3)CC2)C1 (centres undefined) | -25.7% | – |
| COc1ccc(Nc2cnc3ccc(-c4ccc(OC)nc4)nn23)cc1 | 16% [at 87.6 µM] | – |
| CC(C)NC(=O)C1(CCO)CCN(c2ncccn2)C1 (centres undefined) | 28.1% | – |

| SMILES | activity change, negative = inhibition | Potency |
| --- | --- | --- |
| C[C@@H](O)[C@H](N)C(=O)N1CCc2onc(-c3cccc4ccccc34)c2C1 | -8.21% | – |
| CCOc1cccc(CNC(=O)CC2CCCCN(Cc3ccccc3)C2=O)c1 (centres undefined) | -19.5% | – |
| O=S(=O)(c1cccc(F)c1)N1CC[C@@H]2COCCN(Cc3cccnc3)[C@@H]2C1 | 16.8% | – |
| CC(C)CN(CC1CN(C(=O)Cc2cccs2)CCO1)C(=O)c1cccc2ccccc12 (centres undefined) | 10% | – |
| CN1C[C@H](O)C[C@H]1c1nnc2n1CCN(C(=O)c1cc3ccccc3[nH]1)CC2 | 5.47% | – |
| CC(C)CNC(=O)C1CCCN(c2nccc(Nc3ccccc3F)n2)C1 (centres undefined) | -8.89% | – |
| CC1(C)[C@H](Cc2cc(CC3CCCCC3)on2)C[C@@H]1NC1CCOCC1 | -20.1% [at 87.6 µM] | – |
| CN(C)CCc1c[nH]c2ccc(Cn3cncn3)cc12 | – | 2710 nM (active) |
| O=C(C1CCC1)N1CCC(O)(c2csc(CN3CCc4ccccc4C3)n2)CC1 | -14.5% [at 87.6 µM] | – |
| O=C1NCCc2[nH]c(-c3ccncc3)cc21 | – | 3410 nM (active) |
| CCCNC(=O)C(NC(=O)c1ccccc1C)C1CCN(C(=O)c2ccc(OC)cc2)CC1 (centres undefined) | 17.1% | – |
| O=C(NCCc1ccccc1)c1ccc2nnc(C3CCCC3)n2c1 | 29.4% [at 87.6 µM] | – |
| COCCN1C[C@H]2CN(C)c3ccccc3[C@@H]2N(C(=O)CC2CCCC2)CCC1=O | -13.7% [at 25.6 µM] | – |
| COc1ccc(NC(=O)[C@@H]2C[C@@H](c3ccc(F)cc3)N(CCOc3ccccc3)C2)cn1 | -25.5% [at 87.6 µM] | – |
| Cc1nonc1CC(=O)NC1CC(=O)N(Cc2cccc3ccccc23)C1 (centres undefined) | -1.27% | – |
| COc1ccccc1-c1cc(C(=O)NCCSC)nn2cccc12 | 7.11% | – |
| CC1=C(C(=O)N(C)C)C(c2ccc(Cl)cc2)N2C(CC(=O)NCc3ccco3)=CSC2=N1 (centres undefined) | -31.5% | – |
| O=C1[C@@H]2C[C@@H](O)CN2C2(CN(C3CCC3)C2)C(=O)N1Cc1ccccc1 | -1.96% [at 87.6 µM] | – |
| COc1ccc(-c2ccnc(N[C@H]3CO[C@H]4[C@@H]3OC[C@H]4OC(=O)Nc3cccc4ccccc34)n2)cc1 | 5.69% | – |
| O=C1CC2(CCN(C(=O)C3CCCN3C(=O)Cc3ccccn3)CC2)Oc2ccccc2N1 (centres undefined) | -11.9% | – |
| CCCS(=O)(=O)N1CCC(CCOC)(NC(=O)NCC)CC1 | 12.8% | – |
| CCN(CC)Cc1ccc2c(c1)CN(C(=O)Cc1c[nH]c3ccccc13)CCO2 | 1.62% | – |
| Cc1ccc(C(=O)N2CCC(N3CC4CC(C3)[C@H]3CCCC(=O)N3C4)CC2)s1 (some centres undefined) | -10.4% | – |
| CCOc1ccc2c(n1)CCN(C(=O)NC1CCCCC1)C2 | 37.6% | – |
